Arbovirus anti = arbovirus infection inhibition. inhibition, % at 10 µM. hit rate 0.37% among 200,000. AID 1251. arbovirus infection cell-based antiviral screen; in the data active means inhibition above about 30%
KCC2 mod = modulators of human KCC2 chloride dependent transport; KCC2 cells, thallium flux FluoZin-2 fluorescence; B-score of Tl+ flux slope (higher = more flux/activation; lower = inhibition) at 10 µM; hit rate 2.2% among 190,000;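 active means thallium flux slope and its plate-corrected score both differing from the plate sample mean at a set confidence after two filtering rounds, in either direction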;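 further: slope of fluorescence scaled to starting intensity during 10 to 20 s after thallium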
Target sequence (Q9H2X9 whole entry, looked up): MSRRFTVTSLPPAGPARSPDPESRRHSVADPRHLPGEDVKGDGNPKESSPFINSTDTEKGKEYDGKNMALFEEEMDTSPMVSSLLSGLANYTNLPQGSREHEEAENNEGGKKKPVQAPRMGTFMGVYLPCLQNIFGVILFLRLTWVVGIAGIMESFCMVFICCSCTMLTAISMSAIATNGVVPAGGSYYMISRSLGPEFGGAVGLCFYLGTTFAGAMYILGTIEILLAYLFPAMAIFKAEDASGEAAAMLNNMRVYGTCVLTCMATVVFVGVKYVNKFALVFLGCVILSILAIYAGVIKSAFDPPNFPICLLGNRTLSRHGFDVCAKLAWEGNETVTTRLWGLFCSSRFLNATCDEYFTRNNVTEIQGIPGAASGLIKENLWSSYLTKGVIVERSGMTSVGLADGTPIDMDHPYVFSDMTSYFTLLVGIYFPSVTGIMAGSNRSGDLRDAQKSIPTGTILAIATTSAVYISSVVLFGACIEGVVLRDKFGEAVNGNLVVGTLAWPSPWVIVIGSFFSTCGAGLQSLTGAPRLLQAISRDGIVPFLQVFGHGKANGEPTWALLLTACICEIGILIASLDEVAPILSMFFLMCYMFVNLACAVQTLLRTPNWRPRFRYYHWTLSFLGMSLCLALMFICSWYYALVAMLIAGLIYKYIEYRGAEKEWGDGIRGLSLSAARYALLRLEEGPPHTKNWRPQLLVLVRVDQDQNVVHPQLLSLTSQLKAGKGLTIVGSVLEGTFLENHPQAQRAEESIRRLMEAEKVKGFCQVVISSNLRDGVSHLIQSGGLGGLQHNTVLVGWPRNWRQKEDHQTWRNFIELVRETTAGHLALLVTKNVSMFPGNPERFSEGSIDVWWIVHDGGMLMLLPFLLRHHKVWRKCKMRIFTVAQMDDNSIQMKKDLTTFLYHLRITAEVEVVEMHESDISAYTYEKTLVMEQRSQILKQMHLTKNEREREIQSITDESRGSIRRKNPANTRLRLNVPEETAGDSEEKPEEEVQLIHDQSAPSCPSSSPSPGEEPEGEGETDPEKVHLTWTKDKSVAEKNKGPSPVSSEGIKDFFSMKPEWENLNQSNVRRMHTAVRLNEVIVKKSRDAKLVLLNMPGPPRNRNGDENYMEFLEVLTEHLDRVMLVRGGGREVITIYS
Measles CPE = protection of cells from measles virus | hit rate 1.5% among 140,000 | Measles virus-infected cells, CPE protection, absorbance | protection (pct of control), % at 4 µM; in the data active means protection mostly above about 24%, no sharp cut-off; inactive means mostly below about 26%
HSV augment = increases HSV replication in cells; HSV replication augmentation in cells, fold increase; maximum fold increase; hit rate 0.005% among 220,000; in the data active means maximum fold increase above about 1.5; tested in PC3 cells
ROMK primary = modulators of human ROMK potassium channel; Tet-inducible ROMK, thallium flux fluorescence; actives lie on both sides; B-score at 10 µM; hit rate 2% among 130,000;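 active means signal ratio slope over the read window, or its plate-corrected B-score, at least 3 SD from the plate mean, either direction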;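 further: B-score of the F/F0 ratio slope over 7 to 12 s after thallium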
Active calls of the source: *; i = inactive; ? = inconclusive; · = no result given. A selection: hits, their analogues and other compounds. The true share with any hit is near 4%.

SMILES	Arbovirus anti	KCC2 mod	Measles CPE	HSV augment	ROMK primary
CC(C)[C@H](NC(=O)c1ccccc1)C(=O)OCC(=O)c1ccc2c(c1)NC(=O)CO2	7	0.37	19	i	-0.59
O=C(/C=C/c1cccc(Cl)c1)c1nc2ccccc2[nH]1	-25	0.003	58*	i	-0.92
CC1CCN(c2nc(-c3ccccc3O)nc3ccccc23)CC1	9	0.57	38*	i	·
C=CC[N+]1(CC(=O)NCc2ccc(NC(C)=O)cc2)CCOCC1	·	·	·	i	·
Cc1c(NS(C)(=O)=O)c(=O)n(-c2ccccc2)n1C	3	0.81	55*	i	·
CCN(CC)CCCNC(=S)N(Cc1ccco1)Cc1cc2cc3c(cc2[nH]c1=O)OCCO3	-13	0.65	22	i	·
CC(C)(C)C(=O)NC(=S)Nc1ccccc1N1CCCC1	10	·	·	i	-0.21
COc1cc(/C=C2\C(=O)N(c3ccc(NC(C)=O)cc3)N=C2c2ccccc2)ccc1O	-7	-1.9	·	i	-2.4
CCNC(=S)N/N=C1\C(=O)c2cccc3cccc1c23	1	24*	20	i	1.2
CCc1ccc(NC(=O)Cc2c(C(=O)O)n(C)c3ccccc23)cc1	16	-0.92	·	i	0.51
O=C(NNC(=O)c1cccs1)c1ccc([N+](=O)[O-])cc1	35*	-2.6	·	i	0.89
Cc1cccc(-n2c(N)c(-c3nc4ccccc4n3C)c3nc4ccccc4nc32)c1	6	0.16	5	i	·
O=C1CN(c2nc(-c3ccccc3)c3cc(Cl)ccc3n2)c2ccccc2N1	-3	0.28	40*	i	·
Fc1cnc(N2CCOCC2)nc1N1CCc2ccccc21	0	-3.3*	32	i	-2.8*
CCn1nc(C)c(CN2CCc3c([nH]c4ccccc34)C2c2ccc(F)c(OC)c2)c1C (centres undefined)	-14	·	·	i	-0.18
COc1ccccc1/C=C/C=N/NC(=O)c1cc(-c2ccc(C)o2)[nH]n1	·	-2.9	·	i	·
COc1ccc(NC2=NC(=S)N(c3ccccc3C)C23CCCCC3)cc1	0	89*	24	i	·
COc1cccc(NC(=O)Cn2c(=O)n(-c3ccccc3)c(=O)c3sccc32)c1	10	-2.8	·	i	-0.65
CCN(Cc1ccncc1)Cc1c(O)ccc2cc(Br)ccc12	31*	-0.69	·	i	-0.12
Cn1cc(CN2CCN(Cc3ccccc3)C(CCO)C2)c(-c2ccccc2)n1 (centres undefined)	5	-0.013	·	i	0.013
O=C(c1ccc(S(=O)(=O)N2CCCCC2)cc1)N1CCCc2ccccc21	2	0.088	9	i	0.4
O=C1CC(/C=C/c2cccnc2)=Nc2ccccc2N1	-3	0.17	·	i	0.82
Cn1ncc(Cl)c1C(=O)Nc1ccc(Cl)cn1	-3	-0.18	28*	i	·
CC(=O)Nc1ccc(SCC(=O)c2cc(C)n(C)c2C)cc1	17	0.21	46*	i	1.1
c1nc2n(n1)C1=C(CCCC1)C1(CCCCC1)N2	8	1.4	·	i	0.2
SMILES	Arbovirus anti	KCC2 mod	Measles CPE	HSV augment	ROMK primary
O=C(NCCCN1CCCC1=O)c1ccc2c(c1)ncn2C1CCCCC1	13	0.22	41*	·	-0.95
CC(C)Cn1cc(C(=O)N2CCC(C)CC2)c2c3ccccc3n(C)c2c1=O	-7	-0.44	·	i	0.24
CN1CCN(C(=O)c2ccccc2NC(=O)c2cccs2)CC1	3	0.7	45*	i	·
Cc1oc(C(C)(C)C)cc1C(=O)N1CCCC1C(=O)O (centres undefined)	0	0.67	26*	i	0.85
COC(=O)CSc1nnc(CNS(=O)(=O)c2ccc(Cl)cc2)n1C	7	0.29	37*	i	-0.49
O=C1NCCN1Cc1ccc(F)cc1	7	0.0079	36*	i	2.6
COc1cc2[nH]c(=O)n(CCC(=O)NCc3cccnc3)c(=O)c2cc1OC	6	0.22	67*	i	·
Clc1ccc(OCCn2ccnc2)c(Cl)c1	1	0.5	6	i	·
CCOc1ccc(OCC)c(N=c2oc3c(C)ncc(CO)c3cc2C(N)=O)c1	-4	·	50*	·	-0.85
Cc1ccc2nc(Cl)c(CN(Cc3cccs3)C(=O)C3CC3)cc2c1	-6	·	37*	i	·
CC(=Nc1ccc(C)cc1)c1sc2ccccc2c1O	-3	1.1	9	?	·
Cc1cccc(C(=O)NC(=S)NNC(=O)c2ccc(Cl)cc2)c1	-27	42*	29	i	5.3*
Cc1ccc(NC(=O)CSC(N)=O)cc1Cl	4	-3.5*	7	i	·

Screening data as filed in PubChem BioAssay.
